# Of roughly 8,800 targets only a part is listed; those with a hit were picked by preference. About 0.5% of all pairs of compound and target were hits. A number with no mark means an inactive call.
# What was measured:
# Assay in all cases: log2 fold change, soluble protein after heating vs DMSO (PISA); higher = thermal stabilisation; K562 lysate, 10 uM; active = over 0.2 and 3.5 SD of the protein, either way, in both replicates (recomputed)
# ibrutinib = compound: C=CC(=O)N1CCC[C@@H](n2nc(-c3ccc(Oc4ccccc4)cc3)c3c(N)ncnc32)C1 [ibrutinib]
# Procedure, shortened: (§1)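 Log-two fold change in thermal stability relative to solvent controls is reported from duplicates. For each sample, crude K562 extract from dounce-homogenised pellets in PBS pH 7.4 with 1 mM MgCl2, at 1 mg/mL protein, was treated with 10 μM compound for 30 min. Aliquots heated for 3 min across 48°C-58°C were pooled, brought to 0.5% NP-40 at 4°C and cleared at 21,000xg for 90 min. The supernatant was quantified by TMTpro 16plex LC-MS/MS with channel sums equalised.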
# [1] = compound: CC(=O)c1cnc2ccc(-c3cc(Cl)c(O)c(Cl)c3)nc2c1N[C@H]1CC[C@H](CN(C)C)CC1
# Procedure, shortened: as §1
# ralimetinib = compound: CC(C)(C)Cn1c(N)nc2ccc(-c3[nH]c(C(C)(C)C)nc3-c3ccc(F)cc3)nc21 [ralimetinib]
# Procedure, shortened: as §1
# [2] = compound: CC(C)(O)CC(=O)NCCn1ccc2ncnc(Nc3ccc(Oc4cccc(C(F)(F)F)c4)c(Cl)c3)c21
# Procedure, shortened: as §1
# [3] = compound: CC(C)C1=C2N=C(C=C(N2N=C1)NCC3=CC=CC=C3)NCCCCCCN
# Procedure, shortened: as §1
# [4] = compound: CC1=C(C(CC(=O)N1)C2=CC=C(C=C2)C(F)(F)F)C(=O)NC3=C(C=C4C(=C3)C=NN4)F
# Procedure, shortened: as §1
# [5] = compound: CC1=C(C2=C(C=C1)C(=O)C3=CC=CC=C3N2CCCN)C
# Procedure, shortened: as §1
# [6] = compound: CC1=C(C=C(C=C1)NC(=O)C2=CC(=CC=C2)C(C)(C)C#N)NC3=CC4=C(C=C3)N=CN(C4=O)C
# Procedure, shortened: as §1
# [7] = compound: CC1=C(C=C(C=C1)NC(=O)C2=CC(=CC=C2)N(C)C)NC(=O)C3=CC=C(C=C3)O
# Procedure, shortened: as §1
# [8] = compound: CC1=CC=C(C=C1)SC2=C3C=C(SC3=CN=C2)C(=O)N
# Procedure, shortened: as §1
# Sequence of UniProt Q96LT7 (Q96LT7 whole entry, looked up): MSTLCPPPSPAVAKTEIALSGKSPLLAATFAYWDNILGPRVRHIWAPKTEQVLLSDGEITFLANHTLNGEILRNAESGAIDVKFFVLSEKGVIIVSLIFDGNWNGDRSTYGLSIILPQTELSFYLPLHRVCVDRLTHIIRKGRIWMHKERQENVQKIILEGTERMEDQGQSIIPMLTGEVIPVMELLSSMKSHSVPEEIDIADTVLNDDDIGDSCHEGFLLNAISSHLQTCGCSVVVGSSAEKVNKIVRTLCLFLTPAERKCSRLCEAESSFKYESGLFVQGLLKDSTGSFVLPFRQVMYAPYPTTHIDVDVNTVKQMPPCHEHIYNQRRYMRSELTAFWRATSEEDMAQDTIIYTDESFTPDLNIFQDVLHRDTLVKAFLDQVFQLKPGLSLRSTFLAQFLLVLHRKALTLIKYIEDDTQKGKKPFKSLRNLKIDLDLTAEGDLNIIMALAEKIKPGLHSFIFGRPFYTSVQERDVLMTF
# Sequence of UniProt Q96ER9 (Q96ER9 whole entry, looked up): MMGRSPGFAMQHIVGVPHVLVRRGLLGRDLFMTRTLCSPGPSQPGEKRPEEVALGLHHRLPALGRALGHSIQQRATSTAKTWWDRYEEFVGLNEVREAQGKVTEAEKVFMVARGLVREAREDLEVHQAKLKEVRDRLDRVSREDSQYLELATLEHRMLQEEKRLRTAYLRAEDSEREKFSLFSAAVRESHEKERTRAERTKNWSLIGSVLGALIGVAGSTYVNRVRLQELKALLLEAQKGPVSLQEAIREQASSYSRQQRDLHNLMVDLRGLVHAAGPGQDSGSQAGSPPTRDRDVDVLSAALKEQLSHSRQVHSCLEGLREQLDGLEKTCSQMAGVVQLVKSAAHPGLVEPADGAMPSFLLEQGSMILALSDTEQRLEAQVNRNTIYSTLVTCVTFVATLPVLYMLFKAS
# Sequence of UniProt P27824 (P27824 whole entry, looked up): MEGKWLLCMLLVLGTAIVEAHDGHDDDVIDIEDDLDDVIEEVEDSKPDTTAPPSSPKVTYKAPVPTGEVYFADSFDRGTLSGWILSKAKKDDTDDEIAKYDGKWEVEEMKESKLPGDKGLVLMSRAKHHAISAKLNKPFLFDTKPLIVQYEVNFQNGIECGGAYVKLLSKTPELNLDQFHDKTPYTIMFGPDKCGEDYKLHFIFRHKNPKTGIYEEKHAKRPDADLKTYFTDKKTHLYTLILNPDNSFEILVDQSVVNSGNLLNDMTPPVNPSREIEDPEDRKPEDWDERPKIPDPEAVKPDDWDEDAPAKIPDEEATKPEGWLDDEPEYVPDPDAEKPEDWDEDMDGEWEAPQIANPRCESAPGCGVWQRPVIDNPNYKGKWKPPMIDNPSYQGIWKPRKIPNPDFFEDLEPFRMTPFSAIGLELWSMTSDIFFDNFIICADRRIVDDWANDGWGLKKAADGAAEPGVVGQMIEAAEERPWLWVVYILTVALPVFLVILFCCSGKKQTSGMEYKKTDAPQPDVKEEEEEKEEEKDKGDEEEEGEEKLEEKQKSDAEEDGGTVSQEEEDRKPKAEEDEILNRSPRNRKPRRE
# Sequence of UniProt Q8WYN0 (Q8WYN0 whole entry, looked up): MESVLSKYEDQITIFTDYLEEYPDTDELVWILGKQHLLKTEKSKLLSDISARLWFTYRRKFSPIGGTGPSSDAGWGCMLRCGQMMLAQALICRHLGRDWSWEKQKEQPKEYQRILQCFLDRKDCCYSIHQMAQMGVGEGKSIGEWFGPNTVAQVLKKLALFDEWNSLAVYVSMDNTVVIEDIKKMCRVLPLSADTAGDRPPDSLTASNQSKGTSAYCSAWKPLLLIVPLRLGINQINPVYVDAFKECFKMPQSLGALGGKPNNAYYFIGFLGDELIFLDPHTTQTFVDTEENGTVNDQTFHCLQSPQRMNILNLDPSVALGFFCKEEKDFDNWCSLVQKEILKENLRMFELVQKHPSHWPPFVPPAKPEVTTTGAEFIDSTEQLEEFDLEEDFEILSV
# Sequence of UniProt Q9HD20 (Q9HD20 whole entry, looked up): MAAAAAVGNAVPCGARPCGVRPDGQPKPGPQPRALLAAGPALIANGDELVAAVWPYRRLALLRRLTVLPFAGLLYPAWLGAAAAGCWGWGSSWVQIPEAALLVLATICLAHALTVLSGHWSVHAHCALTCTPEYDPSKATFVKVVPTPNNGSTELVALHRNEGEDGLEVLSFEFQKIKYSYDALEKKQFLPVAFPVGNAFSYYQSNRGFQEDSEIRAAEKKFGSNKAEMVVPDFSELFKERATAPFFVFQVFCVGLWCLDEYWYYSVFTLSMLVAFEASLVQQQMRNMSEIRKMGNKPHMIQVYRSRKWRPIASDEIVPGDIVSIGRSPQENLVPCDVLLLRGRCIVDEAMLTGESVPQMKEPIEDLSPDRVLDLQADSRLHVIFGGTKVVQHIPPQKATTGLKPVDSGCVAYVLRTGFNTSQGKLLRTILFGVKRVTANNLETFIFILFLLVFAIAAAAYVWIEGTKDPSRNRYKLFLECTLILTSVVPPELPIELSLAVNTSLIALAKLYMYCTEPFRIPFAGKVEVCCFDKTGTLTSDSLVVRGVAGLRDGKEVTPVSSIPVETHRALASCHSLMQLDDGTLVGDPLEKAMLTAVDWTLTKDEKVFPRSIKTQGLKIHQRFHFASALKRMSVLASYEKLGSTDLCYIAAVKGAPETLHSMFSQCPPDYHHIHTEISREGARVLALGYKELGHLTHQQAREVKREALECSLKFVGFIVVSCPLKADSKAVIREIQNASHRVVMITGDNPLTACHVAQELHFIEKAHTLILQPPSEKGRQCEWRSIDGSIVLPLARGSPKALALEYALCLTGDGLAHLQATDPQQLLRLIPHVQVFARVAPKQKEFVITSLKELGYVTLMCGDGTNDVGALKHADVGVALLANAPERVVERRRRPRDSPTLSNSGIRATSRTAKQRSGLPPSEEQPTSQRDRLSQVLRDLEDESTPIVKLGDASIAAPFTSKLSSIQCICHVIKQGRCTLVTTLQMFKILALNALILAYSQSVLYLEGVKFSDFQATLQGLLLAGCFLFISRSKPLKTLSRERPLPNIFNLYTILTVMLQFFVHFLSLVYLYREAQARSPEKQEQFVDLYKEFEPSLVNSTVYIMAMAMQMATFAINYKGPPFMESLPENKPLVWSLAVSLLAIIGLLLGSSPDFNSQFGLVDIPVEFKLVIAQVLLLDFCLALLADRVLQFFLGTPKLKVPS
# Sequence of UniProt Q9BXL7 (Q9BXL7 whole entry, looked up): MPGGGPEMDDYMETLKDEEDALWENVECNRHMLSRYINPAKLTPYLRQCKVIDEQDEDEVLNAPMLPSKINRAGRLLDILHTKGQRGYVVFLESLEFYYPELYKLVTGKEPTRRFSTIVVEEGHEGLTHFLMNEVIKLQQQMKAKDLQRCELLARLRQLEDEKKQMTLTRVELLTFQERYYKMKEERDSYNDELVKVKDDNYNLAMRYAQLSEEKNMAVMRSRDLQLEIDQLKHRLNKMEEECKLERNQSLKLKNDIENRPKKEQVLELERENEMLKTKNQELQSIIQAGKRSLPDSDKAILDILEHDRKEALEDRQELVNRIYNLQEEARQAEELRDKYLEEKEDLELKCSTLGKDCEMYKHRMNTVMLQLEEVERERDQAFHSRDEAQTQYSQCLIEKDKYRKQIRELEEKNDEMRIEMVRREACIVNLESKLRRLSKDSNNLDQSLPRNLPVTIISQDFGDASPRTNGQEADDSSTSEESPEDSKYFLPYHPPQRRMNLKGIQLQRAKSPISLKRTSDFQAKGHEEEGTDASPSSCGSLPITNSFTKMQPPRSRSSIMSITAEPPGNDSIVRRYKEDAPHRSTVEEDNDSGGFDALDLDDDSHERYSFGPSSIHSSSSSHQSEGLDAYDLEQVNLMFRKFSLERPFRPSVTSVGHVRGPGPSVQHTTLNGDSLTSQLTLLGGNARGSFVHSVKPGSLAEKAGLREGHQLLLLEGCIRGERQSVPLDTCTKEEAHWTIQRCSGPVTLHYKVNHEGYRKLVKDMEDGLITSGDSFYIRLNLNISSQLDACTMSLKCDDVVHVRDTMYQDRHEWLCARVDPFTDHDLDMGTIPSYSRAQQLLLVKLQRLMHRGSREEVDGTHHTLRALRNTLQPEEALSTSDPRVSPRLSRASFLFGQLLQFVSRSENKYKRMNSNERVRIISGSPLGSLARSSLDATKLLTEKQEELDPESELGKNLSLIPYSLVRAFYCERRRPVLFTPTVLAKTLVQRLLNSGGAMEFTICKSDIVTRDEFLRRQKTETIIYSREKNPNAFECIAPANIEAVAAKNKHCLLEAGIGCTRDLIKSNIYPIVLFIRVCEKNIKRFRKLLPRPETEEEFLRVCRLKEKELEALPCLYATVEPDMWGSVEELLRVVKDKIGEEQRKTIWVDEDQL
# Sequence of UniProt Q5BKX5 (Q5BKX5 whole entry, looked up): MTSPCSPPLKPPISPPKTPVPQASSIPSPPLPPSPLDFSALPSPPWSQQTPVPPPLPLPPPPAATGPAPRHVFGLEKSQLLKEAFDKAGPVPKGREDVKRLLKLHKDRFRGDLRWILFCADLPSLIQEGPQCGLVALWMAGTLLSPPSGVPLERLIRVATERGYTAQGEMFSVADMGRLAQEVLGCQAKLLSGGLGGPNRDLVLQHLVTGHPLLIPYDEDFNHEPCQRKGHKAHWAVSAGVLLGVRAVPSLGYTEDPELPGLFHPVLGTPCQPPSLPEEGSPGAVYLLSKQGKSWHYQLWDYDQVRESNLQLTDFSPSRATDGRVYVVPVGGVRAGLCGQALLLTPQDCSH
# Sequence of UniProt P18859 (P18859 whole entry, looked up): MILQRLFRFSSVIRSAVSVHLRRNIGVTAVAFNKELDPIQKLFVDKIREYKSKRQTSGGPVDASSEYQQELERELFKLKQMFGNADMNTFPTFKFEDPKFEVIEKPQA
# Sequence of UniProt O43709 (O43709 whole entry, looked up): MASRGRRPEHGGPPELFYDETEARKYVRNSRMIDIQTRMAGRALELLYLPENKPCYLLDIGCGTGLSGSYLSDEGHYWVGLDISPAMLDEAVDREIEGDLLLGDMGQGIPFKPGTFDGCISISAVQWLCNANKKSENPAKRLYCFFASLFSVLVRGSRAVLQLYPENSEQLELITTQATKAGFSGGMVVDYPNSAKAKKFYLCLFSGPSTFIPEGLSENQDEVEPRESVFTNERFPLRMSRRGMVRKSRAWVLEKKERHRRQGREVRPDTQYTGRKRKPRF
Target,log2 fold change (ibrutinib),log2 fold change [1],log2 fold change (ralimetinib),log2 fold change [2],log2 fold change [3],log2 fold change [4],log2 fold change [5],log2 fold change [6],log2 fold change [7],log2 fold change [8]
CARD11 (UniProt Q9BXL7),-0.097,-0.023,-0.02,0.003,-0.075,-0.041,0.025,0.01,0.051,-0.143
CCNK isoform 4 (UniProt O75909),0.09,0.007,0.042,-0.01,0.012,0.015,-0.017,0.024,-0.037,-0.007
CARHSP1 (UniProt Q9Y2V2),0.053,0.021,-0.024,-0.032,0.017,-0.029,0.006,0.014,0.009,-0.008
CAMK1 (UniProt Q14012),0.017,0.009,0.004,-0.144,-0.017,-0.034,-0.003,0.016,-0.027,0.008
CCT6A (UniProt P40227),0.017,-0.005,-0.007,0.022,-0.013,-0.014,0.003,-0.016,-0.014,0.018
CDS2 (UniProt O95674),0.008,-0.013,-0.061,-0.07,-0.03,-0.025,0.004,0.05,0.04,-0.015
CANX isoform 2 (UniProt P27824),-0.046,-0.009,-0.029,0.003,0.007,0.001,-0.004,0.011,0.029,-0.025
CAMKK2 (UniProt Q96RR4),0.052,0.231 (active),0.035,-0.005,0.019,-0.011,-0.005,-0.031,0.005,0.014
CBX5 (UniProt P45973),-0.047,-0.007,-0.024,-0.087,-0.02,-0.088,-0.02,0.028,0.007,-0.033
C2CD5 isoform 3 (UniProt Q86YS7),-0.005,-0.026,0.016,-0.123,0.019,-0.018,0.023,0.071,-0.004,-0.068
CDKN2AIP (UniProt Q9NXV6),-0.003,-0.038,-0.013,0.029,-0.04,-0.009,0.03,0.004,-0.019,-0.009
CAMLG (UniProt P49069),-0.019,-0.003,0.084,-0.023,0.009,-0.068,-0.024,-0.028,0.004,-0.012
BUD23 isoform 3 (UniProt O43709),-0.017,-0.007,0.089,-0.002,-0.064,-0.004,0.119,-0.056,-0.023,-0.001
C9orf72 (UniProt Q96LT7),-0.079,-0.004,-0.011,-0.021,0.025,-0.066,0.014,-0.003,-0.023,0.038
CEPT1 (UniProt Q9Y6K0),0.011,0.061,0.009,-0.003,0.032,0.004,-0.008,0.026,0,0.024
ATR (UniProt Q13535),0.06,0.319,0,-0.037,0.016,-0.015,-0.031,0.032,0.039,-0.053
ATP13A1 (UniProt Q9HD20),-0.021,0.048,0.029,-0.104,0.036,0.005,-0.089,-0.108,0.062,0.007
CEP76 (UniProt Q8TAP6),-0.004,0.081,0.019,0.003,-0.002,-0.019,-0.063,0.051,0,-0.005
ATG4A (UniProt Q8WYN0),0.032,-0.006,0.011,-0.051,-0.055,-0.006,-0.004,0.053,0.021,-0.014
CCDC51 (UniProt Q96ER9),0.056,0.011,-0.012,0.036,-0.011,0.025,0.011,-0.013,0.033,0.013
BUB1B isoform 3 (UniProt O60566),0.035,-0.007,0.001,0.021,0.003,-0.001,0.004,-0.028,0.003,0.001
ATP5PF isoform 2 (UniProt P18859),0.069,-0.055,-0.003,0.063,-0.053,-0.032,-0.055,0.026,0.05,0.083
BLOC1S6 (UniProt Q9UL45),0.156,-0.07,0.015,0.061,-0.029,0.014,-0.033,-0.001,-0.017,0.012
BET1 (UniProt O15155),-0.03,0.041,-0.085,0.01,0.035,0.033,-0.01,-0.019,0.001,-0.001
C19orf54 (UniProt Q5BKX5),0.041,0.003,-0.018,-0.055,0.028,0.012,0.06,-0.041,0.013,0.063
CDK11B (UniProt P21127),-0.008,0.438 (active),0.028,0.034,0.01,-0.027,-0.011,0,0.01,0.003
CARS isoform 3 (UniProt P49589),-0.012,0.015,-0.016,0.033,-0.016,-0.001,0.015,-0.032,0.009,0.016

# — the supplement of paper PMC10849652
